Gli-Sufu antag: blocks Gli-Sufu signaling in a luciferase reporter; actives 0.74% (n = 340,000); Sufu-KO-LIGHT fibroblasts, Gli luciferase reporter luminescence; inhibition, % at 5 µM;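 active means inhibition above about 55%, limit read from the data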
SMARCA2 activ: activators of SMARCA2 function; MG213 cells, MMTV-luciferase reporter, dexamethasone, overnight; activation, % at 9.1 µM; actives 1% (n = 370,000); AID 652017; in the data active means activation above about 7.8%
NR2F2 inh: blocks human COUP-TFII nuclear receptor; P24468; HEK293T NGFI-A luciferase reporter, luminescence; inhibition, % at 8.6 µM; actives 0.7% (n = 370,000); AID 686940;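 active means inhibition above a per-plate cutoff, mean inhibition of test wells between control levels plus 3 SD, cut at about 38% in these data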;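 further: cells cotransfected with COUP-TFII expression vector driving the NGFI-A reporter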
Target sequence (P24468 whole entry, looked up): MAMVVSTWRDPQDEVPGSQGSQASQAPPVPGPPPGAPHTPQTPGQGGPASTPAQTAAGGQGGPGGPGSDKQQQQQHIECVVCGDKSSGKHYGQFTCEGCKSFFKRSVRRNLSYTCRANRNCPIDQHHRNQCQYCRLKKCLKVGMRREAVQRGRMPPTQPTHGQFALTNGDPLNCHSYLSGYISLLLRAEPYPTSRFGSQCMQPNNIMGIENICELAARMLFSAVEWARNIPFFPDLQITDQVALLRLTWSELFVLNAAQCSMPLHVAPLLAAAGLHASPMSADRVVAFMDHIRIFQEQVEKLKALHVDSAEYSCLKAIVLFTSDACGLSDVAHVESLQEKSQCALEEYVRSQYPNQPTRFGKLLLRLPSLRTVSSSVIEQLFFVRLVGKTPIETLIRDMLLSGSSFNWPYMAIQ
FXN GAA850 act: activators of GAA850 frataxin (FXN) promoter | HEK293 lucGAA850 FXN promoter luciferase reporter, 24 h; percent of 10 µM SAHA response | activation, % at 6 µM | actives 0.56% (n = 360,000);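 active means activation above the average of all compounds screened plus 3 SD, cutoff fixed separately per campaign, cut at about 7.5% in these data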
Cardio protect: modulators protecting cardiomyocytes from myocardial damage; actives 0.63% (n = 360,000); H9c2 cardiomyocytes, H2O2 injury protection, ATPLite, 2 h; protection from H2O2 cell death, % at 20 µM; AID 588492;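 active means compounds giving at least 50% protection of heart cells from peroxide-induced death in the single-dose screen, raw or plate-pattern-corrected value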
GalR3 antagonist: human GalR3 antagonism; O60755; HEK293 GalR3-CNG cAMP membrane potential fluorescence; galR3 body fused to GalR1 C-terminus; inhibition, % at 3 µM; actives 0.44% (n = 360,000);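 active means inhibition above the screen-wide average plus 3 SD, cut at about 13% in these data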;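 further: forskolin and galanin both at EC90 stimulate the cells; cAMP rise reported by CNG channel membrane potential dye signal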
SMARCA2 conf: SMARCA2 activation, confirmation screen; shares compounds with SMARCA2 activ; MG213 cells, MMTV-luciferase with dexamethasone, luminescence, overnight; MG213 cells expressing E1A, Rb sequestered; DMSO wells 0%, reference activator 100%; activation, % at 9.1 µM; actives 30% (n = 3,500); AID 652260;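 active means activation above its plate's cutoff, the mean activation of tested wells plus 3 SD, cut at about 7.9% in these data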
GAL4-VP16 Luc: counter-screen for SMARCA2 activators: GAL4-VP16 luciferase reporter activation; shares compounds with SMARCA2 activ; HEK293 GAL4-VP16 pG5luc reporter, luciferase luminescence; scaled: DMSO wells 0%, SAHA wells 100%; actives 41% (n = 3,500); AID 686939; activation, % at 9.1 µM;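 active means activation above the solvent-only control well mean plus 3 SD, averaged across control plates, cut at about 5.2% in these data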
Hits are given with their value; i = inactive; nt = no result given. Only some compounds are listed: those with a hit (about 3.4% of all), similar ones and a draw of the others.

SMILES	Gli-Sufu antag	SMARCA2 activ	NR2F2 inh	FXN GAA850 act	Cardio protect	GalR3 antagonist	SMARCA2 conf	GAL4-VP16 Luc
O=C(NCCc1ccccc1)OCc1cn(Cc2c(F)cccc2F)nn1	nt	i	i	nt	nt	nt	nt	nt
CCOc1ccc2nc(NC(=O)CSc3cn[nH]n3)sc2c1	i	12.0	i	i	i	i	8.2	12.9
COc1ccc(-c2ccc(SCC(=O)N3c4ccccc4CC3C)nn2)cc1OC (centres undefined)	i	13	i	i	i	i	i	i
CSc1ccc(NC(=O)Nc2cc(C)ccn2)cc1	i	i	i	i	i	i	nt	nt
CCc1ccc(-n2c(=O)c3ccccc3n(CC(=O)NCc3ccco3)c2=O)cc1	i	8.6	i	i	i	i	i	i
CCCc1cc(=O)c2ccc(OC/C(C)=N/O)cc2o1	i	8.5	i	i	i	i	i	i
CCOc1ccc(CCNC(=O)CCC(=O)Nc2ccc3nc(N4CCN(C)CC4)cc(C)c3c2)cc1OCC	i	i	i	i	i	i	nt	nt
COc1ccc(CNC(=O)c2ccccc2SC)cc1	i	i	i	i	i	i	nt	nt
CN1CCN(C(=O)c2ccc3c(c2)N(Cc2cccc(Cl)c2)C(=O)c2ccccc2S3=O)CC1 (centres undefined)	i	i	i	i	i	i	nt	nt
Cc1cccc(OCCCn2c(=O)sc3ccccc32)c1	i	i	i	i	i	i	nt	nt
O=C(Nc1ccc(-c2nc3cccnc3s2)cc1)c1ccc(Br)o1	i	i	i	i	i	nt	nt	nt
CC1CC(C)CN(C(=O)C2CCC(CNS(=O)(=O)c3ccccc3)CC2)C1 (centres undefined)	i	i	i	i	i	i	nt	nt
COc1ccc(C(=O)Nc2ccccc2C(=O)NC(Cc2ccc(O)cc2)C(=O)NNC(=O)c2ccc(C)cc2)cc1 (centres undefined)	i	i	i	i	i	i	nt	nt
COc1ccc(-c2cnc3c(NC=O)cc(-c4ccc(C(=O)N5CCOCC5)cc4)cn23)cc1OC	nt	12	i	i	i	i	i	i
CN1/C(=C\C(=O)c2cccnc2)Sc2ccccc21	i	13	i	i	i	i	i	9.1
CCOc1ccc(/C=C2\SC(N3CCc4ccccc4C3)=NC2=O)cc1	i	9.0	i	i	i	i	i	i
Nc1ccc(Nc2nc(-c3ccncc3)cs2)cc1	i	13	i	i	i	i	11	13
O=C(NCc1ccccc1)C1CCN(c2nc(-c3ccc(Br)cc3)cs2)CC1	nt	nt	i	nt	nt	nt	nt	nt
COCCCN1C(=O)C(CC(=O)NCCc2ccccn2)CC(C(=O)N2CCCCCC2)=C1C (centres undefined)	nt	i	i	nt	nt	i	nt	nt
Cc1cc2ncc(-c3ccccc3)nc2cc1C	i	i	i	i	i	i	nt	nt
COc1ccc(-c2csc(N(C)C(=O)c3ccco3)n2)cc1	i	8.0	i	i	i	i	i	7.9
CCOc1ccc(-c2ccc(SCC(=O)NC3CCCCC3)nn2)cc1	i	8.5	i	i	i	i	i	8.9
O=C(C=Cc1ccc(OCc2ccccc2)cc1)c1c(F)cccc1F	nt	10	i	nt	nt	i	9.9	i
COc1ccc(Cn2cc(CN3CC(N4CCN(C)CC4)CS3(=O)=O)nn2)cc1 (centres undefined)	nt	i	i	nt	nt	i	nt	nt
CCc1c(C)nc2cc(-c3ccc(OC)cc3)[nH]n2c1=O	i	8.9	i	i	i	i	11	11
SMILES	Gli-Sufu antag	SMARCA2 activ	NR2F2 inh	FXN GAA850 act	Cardio protect	GalR3 antagonist	SMARCA2 conf	GAL4-VP16 Luc
O=C(N[C@@H]1C[C@@H]2O[C@@H](CO)CC[C@@H]2O[C@@H]1CCc1ccc(-c2ccccc2)cc1)c1cnccn1	nt	i	i	nt	nt	nt	nt	nt
Nc1nonc1-n1nnc(C(=O)N/N=C/c2ccoc2)c1-c1ccccc1	i	i	i	i	i	i	nt	nt
COC(=O)[C@]12C[C@H](CC(=O)NCCc3ccccc3OC)C(=O)N(Cc3cccc4ccccc34)C1=C[C@H](C1CCCC1)O[C@@H]2C	nt	i	i	nt	nt	nt	nt	nt
COC(=O)c1ccc2[nH]c(C(C)(C)O)c(C)c2c1	i	8.2	i	i	i	i	i	i
COc1ccc(C(=O)CCC(=O)NCCc2c[nH]c3ccccc23)cc1OC	i	i	i	i	i	i	nt	nt
O=Cc1cc2cc3c(cc2nc1Cl)OCCO3	i	nt	nt	nt	nt	nt	nt	nt

Bioassay records: PubChem, several laboratories
